In the supplement of paper PMC12669032:

Legend:
Assay in all cases: growth AUC relative to DMSO control (median of replicates) (fraction); higher = more growth (less inhibition), active = hit call of the paper
Conditions in all cases: 20 µM; 24 h;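 active = AUC reduced over 20% with Padj below 0.05 in at least 2 of 3 replicates; inactive = otherwise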
[1] = system: Coprococcus comes
Method in brief: (§1)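 Area under the growth curve was normalised to the plate median of solvent-only wells, except on the industrial chemical plate, where row and column medians were used. Curves came from gut bacterial monocultures grown anaerobically at 37 °C in mGAM with 20 µM compound (1% DMSO), starting at OD600 0.05 and read at OD600 every hour for 24 h. The minimum OD of each curve was set to 0, and values are medians of three biological replicates grown on separate days.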

[2] = system: Escherichia coli ED1a
Method in brief: as §1

[3] = system: Escherichia coli IAI1
Method in brief: as §1

[4] = system: Eubacterium rectale
Method in brief: as §1

[5] = system: Fusobacterium nucleatum subsp. animalis
Method in brief: as §1

[6] = system: Lactobacillus gasseri
Method in brief: as §1

[7] = system: Lactobacillus paracasei
Method in brief: as §1

[8] = system: Odoribacter splanchnicus
Method in brief: as §1

[9] = system: Parabacteroides distasonis
Method in brief: as §1

[10] = system: Parabacteroides merdae
Method in brief: as §1

[11] = system: Roseburia intestinalis
Method in brief: as §1

[12] = system: Streptococcus salivarius
Method in brief: as §1

Measured: growth AUC

COP(=O)(OC)Oc1ccc(S(C)=O)c(C)c1 (stereo not given)
inactive: [1] 1.01 | [2] 0.962 | [3] 0.987 | [4] 0.797 | [5] 0.911 | [6] 1.13 | [7] 0.975 | [8] 1.02 | [9] 1.01 | [10] 0.978 | [11] 1.01 | [12] 1.01

CC(Oc1ccc(Oc2ccc(C(F)(F)F)cn2)cc1)C(=O)O (stereo not given)
active: [8] 0.766
inactive: [1] 1.01 | [2] 0.995 | [3] 0.996 | [4] 1.12 | [5] 0.915 | [6] 0.839 | [7] 0.969 | [9] 0.72 | [10] 0.993 | [11] 0.908 | [12] 0.93

O=CNC(N1CCN(C(NC=O)C(Cl)(Cl)Cl)CC1)C(Cl)(Cl)Cl (stereo not given)
inactive: [1] 0.946 | [2] 0.975 | [3] 0.935 | [4] 0.881 | [6] 0.873 | [7] 1.06 | [8] 1.01 | [9] 0.914 | [10] 0.948 | [11] 0.934 | [12] 0.982
active: [5] 0.658

CCC(C)c1cc([N+](=O)[O-])cc([N+](=O)[O-])c1O (stereo not given)
inactive: [1] 0.884 | [2] 0.935 | [3] 0.924 | [4] 0.939 | [5] 0.737 | [6] 0.959 | [7] 0.925 | [9] 0.841 | [10] 0.929 | [11] 0.887 | [12] 0.938
active: [8] 0.799

C1=Cc2cccc3cccc1c23
inactive: [1] 1.01 | [2] 1.02 | [3] 1.01 | [4] 0.988 | [5] 1.02 | [6] 0.975 | [7] 1.04 | [8] 0.99 | [9] 0.889 | [10] 1.02 | [11] 0.987 | [12] 0.98

COP(=S)(OC)Oc1ccc(Sc2ccc(OP(=S)(OC)OC)cc2)cc1
inactive: [1] 1.03 | [2] 1.05 | [3] 1.01 | [4] 1.01 | [5] 1.09 | [6] 1.03 | [7] 0.973 | [8] 1.13 | [9] 1.01 | [10] 1.05 | [11] 1.03 | [12] 1.01

O=C(NC(=O)c1c(F)cccc1F)Nc1ccc(Oc2ccc(C(F)(F)F)cc2Cl)cc1F
inactive: [1] 1 | [2] 1.03 | [3] 1.03 | [4] 0.994 | [5] 0.951 | [6] 1.21 | [7] 0.974 | [8] 0.978 | [9] 0.988 | [10] 1 | [11] 1.1 | [12] 0.985

O=C(NC(=O)c1ccccc1Cl)Nc1ccc(OC(F)(F)F)cc1
inactive: [1] 0.949 | [2] 0.97 | [3] 0.952 | [4] 1.04 | [5] 0.728 | [6] 0.856 | [7] 0.892 | [8] 1.04 | [9] 0.965 | [10] 0.971 | [11] 0.918 | [12] 0.951

O=c1ccc(=O)[nH][nH]1
inactive: [1] 0.996 | [2] 0.973 | [3] 0.976 | [4] 1.06 | [5] 0.877 | [6] 0.957 | [7] 1.11 | [8] 1.08 | [9] 1.01 | [10] 0.99 | [11] 1.01 | [12] 0.965

Nc1nc(N)nc(NC2CC2)n1
inactive: [1] 1 | [2] 0.982 | [3] 0.986 | [4] 1.04 | [5] 1.04 | [6] 0.877 | [7] 0.959 | [8] 1.04 | [9] 1.03 | [10] 1 | [11] 0.97 | [12] 0.981

CCc1cccc(CC)c1N(COC)C(=O)CCl
inactive: [1] 0.976 | [2] 0.96 | [3] 0.975 | [4] 0.993 | [5] 1.05 | [6] 0.948 | [7] 1.01 | [8] 1.04 | [9] 0.993 | [10] 0.978 | [11] 0.988 | [12] 0.981

C=CCNC(=O)c1c([Si](C)(C)C)sc(C)c1C
inactive: [1] 0.984 | [2] 0.972 | [3] 1.01 | [4] 0.967 | [5] 0.894 | [6] 1.05 | [7] 0.986 | [8] 0.97 | [9] 1.01 | [10] 0.973 | [11] 1.03 | [12] 1

c1nc[n]([Sn]([CH]2CCCCC2)([CH]2CCCCC2)[CH]2CCCCC2)n1
inactive: [1] 0.723 | [2] 1.06 | [3] 1.06 | [4] 0.908 | [5] 1.03 | [6] 1.03 | [7] 0.972 | [8] 1.03 | [9] 0.927 | [12] 1.01
active: [10] 0.746 | [11] 0.654

COc1cc(OC)n2nc(S(=O)(=O)Nc3c(Cl)ccc(C)c3Cl)nc2n1
inactive: [1] 1.02 | [2] 0.993 | [3] 1.02 | [4] 0.994 | [5] 0.9 | [6] 1.09 | [7] 0.978 | [8] 1.02 | [9] 1.06 | [10] 0.986 | [11] 0.999 | [12] 0.954

COP(=S)(OC)Oc1ccc(S(C)(=O)=O)c(C)c1
inactive: [1] 1.03 | [2] 0.991 | [3] 0.985 | [4] 1 | [5] 1.1 | [6] 0.901 | [7] 1.01 | [8] 1.03 | [9] 0.987 | [10] 0.993 | [11] 0.985 | [12] 0.972

N#Cc1cc(Br)c(O)c(Br)c1
inactive: [1] 0.996 | [2] 0.907 | [4] 1.28 | [5] 0.864 | [6] 0.903 | [7] 0.988 | [8] 1.1 | [9] 0.915 | [10] 0.94 | [11] 0.953 | [12] 0.959
active: [3] 0.773

CNC(=O)O/N=C/C(C)(C)S(C)(=O)=O
inactive: [1] 0.98 | [2] 1.03 | [3] 1.03 | [4] 0.939 | [5] 0.97 | [6] 1.05 | [7] 1 | [8] 0.964 | [9] 1.04 | [10] 0.977 | [11] 1.02 | [12] 1.04

Cc1cc(Cl)ccc1OCC(=O)O.O.[Na]
inactive: [1] 1 | [2] 1.01 | [3] 1 | [4] 1.15 | [5] 1.07 | [6] 0.864 | [7] 0.994 | [8] 1.03 | [9] 0.95 | [10] 1.04 | [11] 1.02 | [12] 0.986

CCOC(=O)C(Cl)Cc1cc(-n2nc(C)n(C(F)F)c2=O)c(F)cc1Cl (stereo not given)
inactive: [1] 0.963 | [2] 0.986 | [3] 0.941 | [4] 0.794 | [5] 0.987 | [6] 1.01 | [7] 0.966 | [8] 0.988 | [9] 0.963 | [10] 0.925 | [11] 1.03 | [12] 1.03

COc1ncc(F)c2nc(S(=O)(=O)Nc3c(F)cccc3F)nn12
inactive: [1] 1.03 | [2] 1.01 | [3] 0.989 | [4] 1 | [5] 1.02 | [6] 1.01 | [7] 1 | [8] 0.992 | [9] 0.983 | [10] 1.01 | [11] 1.02 | [12] 1

Clc1ccccc1Cl
inactive: [1] 1.02 | [2] 0.971 | [3] 0.994 | [4] 0.972 | [5] 0.975 | [6] 0.948 | [7] 1.02 | [8] 0.95 | [9] 0.996 | [10] 1.01 | [11] 0.968 | [12] 1.07

CC(Cl)(Cl)C(=O)O
inactive: [1] 0.998 | [2] 1.02 | [3] 0.98 | [4] 0.996 | [5] 1.02 | [6] 1.05 | [7] 0.977 | [8] 0.969 | [9] 1.02 | [10] 0.961 | [11] 1.01 | [12] 1.01

ClC1=C(Cl)C2(Cl)C3COCC3C1(Cl)C2(Cl)Cl (stereo not given)
inactive: [1] 0.912 | [2] 1 | [3] 1.03 | [4] 0.992 | [5] 1.12 | [6] 1.01 | [7] 0.94 | [8] 0.99 | [9] 0.987 | [10] 1.02 | [11] 1.08 | [12] 0.915

CCS(=O)(=O)c1cccnc1S(=O)(=O)NC(=O)Nc1nc(OC)cc(OC)n1
inactive: [1] 0.968 | [2] 1 | [3] 0.999 | [4] 0.943 | [5] 0.912 | [6] 1.01 | [7] 0.996 | [8] 0.897 | [9] 1.02 | [10] 0.993 | [11] 1 | [12] 0.93

CCOP(=S)(OCC)Oc1ccc(Cl)cc1Cl
inactive: [1] 1.03 | [2] 1.01 | [3] 1.02 | [4] 0.953 | [5] 1.03 | [6] 1 | [7] 1.07 | [8] 1.02 | [9] 1.05 | [10] 0.997 | [11] 1.05 | [12] 1.04
